Common to all, as to test: DAPPL (digital affinity profiling via proximity ligation, sequencing); 10 mM Tris-HCl pH 7.5, 50 mM NaCl, 1 mM DTT, 4% glycerol, room temperature, 30 min; GST-TFs on glutathione beads, 16-mer random dsDNA library, 0.1% formaldehyde crosslink after washing; high values mean tight binding
Holding throughout (settings): protein: recombinant; tags: N-terminal GST; dsDNA, one strand shown

One test deals with T1, ELK1 (Homo sapiens, UniProt P19419 1-428).
T1 sequence: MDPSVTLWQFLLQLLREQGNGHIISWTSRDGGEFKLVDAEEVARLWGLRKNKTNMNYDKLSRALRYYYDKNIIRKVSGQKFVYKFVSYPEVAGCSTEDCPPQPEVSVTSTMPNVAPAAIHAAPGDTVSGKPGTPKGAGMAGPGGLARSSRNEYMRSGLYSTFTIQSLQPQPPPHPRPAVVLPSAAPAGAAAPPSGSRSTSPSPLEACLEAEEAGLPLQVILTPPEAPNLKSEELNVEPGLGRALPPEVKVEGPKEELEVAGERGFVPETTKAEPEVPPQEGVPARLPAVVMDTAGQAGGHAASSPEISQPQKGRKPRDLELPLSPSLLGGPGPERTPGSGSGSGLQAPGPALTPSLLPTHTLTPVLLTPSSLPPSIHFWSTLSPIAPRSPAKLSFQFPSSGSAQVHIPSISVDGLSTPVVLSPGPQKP
In outline:
(§1)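 Beads coated with glutathione captured GST-fused human transcription factors that had been expressed in yeast, and the factors were then given DNA barcodes and pooled with a tag-only sample. The pools were incubated with 200 nmole of a random double-stranded 16-mer DNA library in Tris/NaCl/DTT/glycerol buffer for 30 min at room temperature, washed, crosslinked with 0.1% formaldehyde and proximity-ligated with BsaI/T4 ligase at 37 °C for 1 h. PCR amplification and Illumina NextSeq500 sequencing came last. Binding signal is each hexamer's read frequency for a factor divided by its frequency for the tag-only sample.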

Another test has as its target T2, GABPA (Homo sapiens, UniProt Q06546 1-454).
T2 sequence: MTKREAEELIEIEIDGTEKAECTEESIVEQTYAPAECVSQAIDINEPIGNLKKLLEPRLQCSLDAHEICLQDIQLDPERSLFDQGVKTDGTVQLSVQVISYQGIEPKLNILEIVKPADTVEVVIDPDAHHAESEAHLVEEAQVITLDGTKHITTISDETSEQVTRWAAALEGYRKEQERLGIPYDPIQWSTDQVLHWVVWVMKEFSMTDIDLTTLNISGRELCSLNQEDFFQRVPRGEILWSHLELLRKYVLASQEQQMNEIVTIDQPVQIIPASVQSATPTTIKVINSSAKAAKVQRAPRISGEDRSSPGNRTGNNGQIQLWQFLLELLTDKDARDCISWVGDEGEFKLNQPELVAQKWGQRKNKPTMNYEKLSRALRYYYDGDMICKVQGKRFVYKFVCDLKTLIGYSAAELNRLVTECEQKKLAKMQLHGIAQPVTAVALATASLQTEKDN
In outline: as §1

The target in the next test is T3, ERG (Homo sapiens, UniProt P11308 1-479).
T3 sequence: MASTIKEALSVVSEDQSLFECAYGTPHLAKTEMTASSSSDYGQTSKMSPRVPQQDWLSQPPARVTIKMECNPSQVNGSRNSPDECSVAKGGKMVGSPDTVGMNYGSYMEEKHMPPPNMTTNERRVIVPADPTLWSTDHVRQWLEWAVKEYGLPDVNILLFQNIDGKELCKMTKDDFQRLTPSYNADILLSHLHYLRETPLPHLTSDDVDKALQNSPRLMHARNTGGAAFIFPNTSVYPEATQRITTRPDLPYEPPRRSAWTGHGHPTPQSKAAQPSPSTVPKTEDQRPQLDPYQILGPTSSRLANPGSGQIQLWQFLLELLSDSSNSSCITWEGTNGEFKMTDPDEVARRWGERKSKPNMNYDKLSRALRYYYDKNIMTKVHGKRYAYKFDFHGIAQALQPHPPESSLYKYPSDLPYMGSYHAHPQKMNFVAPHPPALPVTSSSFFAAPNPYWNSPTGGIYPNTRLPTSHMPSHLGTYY
The gist of the method: as §1

A further test addresses ELF1 (Homo sapiens, UniProt P32519 1-619). The gist of the method:
as §1

For the next test, the target named is SPI1 (Homo sapiens, UniProt P17947 1-270). The gist of the method:
as §1

The target of another test is SPIB (Homo sapiens, UniProt Q01892 1-262). The gist of the method:
as §1

In another test the target is T4, FEV (Homo sapiens, UniProt Q99581 1-238).
T4 sequence: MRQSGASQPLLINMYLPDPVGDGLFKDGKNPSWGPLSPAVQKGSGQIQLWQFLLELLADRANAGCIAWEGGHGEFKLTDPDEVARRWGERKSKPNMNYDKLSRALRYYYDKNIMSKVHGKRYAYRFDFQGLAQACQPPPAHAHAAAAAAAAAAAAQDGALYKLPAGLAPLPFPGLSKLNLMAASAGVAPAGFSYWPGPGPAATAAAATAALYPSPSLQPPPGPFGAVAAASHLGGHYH
The gist of the method:
as §1

The target in another test is ETV5 (Homo sapiens, UniProt P41161 1-510). In outline:
as §1

The target in a further test is ELF4 (Homo sapiens, UniProt Q99607 1-663). In outline: as §1
The target of a further test is T5, ETV2 (Homo sapiens, UniProt O00321 1-342).
T5 sequence: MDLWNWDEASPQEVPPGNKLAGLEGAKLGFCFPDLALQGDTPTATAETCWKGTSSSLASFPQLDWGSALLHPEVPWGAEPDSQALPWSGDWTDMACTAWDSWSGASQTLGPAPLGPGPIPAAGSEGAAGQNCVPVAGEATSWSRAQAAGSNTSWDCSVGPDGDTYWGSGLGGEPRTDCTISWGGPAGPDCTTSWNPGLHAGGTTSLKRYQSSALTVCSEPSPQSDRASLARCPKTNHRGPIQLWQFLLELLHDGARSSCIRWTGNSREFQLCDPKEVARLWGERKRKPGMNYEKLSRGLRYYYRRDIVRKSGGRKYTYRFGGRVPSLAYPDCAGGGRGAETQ
In outline: as §1

Another test has as its target T6, ERF (Homo sapiens, UniProt P50548 1-548).
T6 sequence: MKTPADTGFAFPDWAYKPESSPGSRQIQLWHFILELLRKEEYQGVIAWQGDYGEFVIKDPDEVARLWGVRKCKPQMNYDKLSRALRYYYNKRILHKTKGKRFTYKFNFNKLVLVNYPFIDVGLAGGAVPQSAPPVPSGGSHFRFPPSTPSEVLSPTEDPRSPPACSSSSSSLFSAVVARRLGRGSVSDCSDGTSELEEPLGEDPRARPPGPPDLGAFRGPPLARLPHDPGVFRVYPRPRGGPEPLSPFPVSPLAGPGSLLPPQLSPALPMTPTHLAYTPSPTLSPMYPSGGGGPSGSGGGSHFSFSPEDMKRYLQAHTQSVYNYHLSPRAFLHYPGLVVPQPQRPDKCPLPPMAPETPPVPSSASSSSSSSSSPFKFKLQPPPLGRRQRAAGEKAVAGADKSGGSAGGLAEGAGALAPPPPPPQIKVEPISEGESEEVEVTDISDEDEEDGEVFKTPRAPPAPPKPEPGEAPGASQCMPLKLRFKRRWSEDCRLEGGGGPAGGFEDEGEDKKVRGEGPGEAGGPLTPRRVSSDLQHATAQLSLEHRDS
The gist of the method:
as §1

Another test deals with T7, ETV3L (Homo sapiens, UniProt Q6ZN32 1-361).
T7 sequence: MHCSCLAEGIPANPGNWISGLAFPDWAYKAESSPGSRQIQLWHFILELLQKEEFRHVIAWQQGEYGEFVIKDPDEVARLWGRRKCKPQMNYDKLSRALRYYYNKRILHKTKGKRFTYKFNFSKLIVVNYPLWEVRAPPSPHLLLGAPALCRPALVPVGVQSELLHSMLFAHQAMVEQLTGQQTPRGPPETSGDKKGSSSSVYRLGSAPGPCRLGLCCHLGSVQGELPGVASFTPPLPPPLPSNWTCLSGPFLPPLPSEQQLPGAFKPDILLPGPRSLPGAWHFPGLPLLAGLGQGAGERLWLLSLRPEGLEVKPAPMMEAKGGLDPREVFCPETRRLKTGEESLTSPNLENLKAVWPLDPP
The gist of the method: as §1

The next test addresses T8, ETS2 (Homo sapiens, UniProt P15036 1-469).
T8 sequence: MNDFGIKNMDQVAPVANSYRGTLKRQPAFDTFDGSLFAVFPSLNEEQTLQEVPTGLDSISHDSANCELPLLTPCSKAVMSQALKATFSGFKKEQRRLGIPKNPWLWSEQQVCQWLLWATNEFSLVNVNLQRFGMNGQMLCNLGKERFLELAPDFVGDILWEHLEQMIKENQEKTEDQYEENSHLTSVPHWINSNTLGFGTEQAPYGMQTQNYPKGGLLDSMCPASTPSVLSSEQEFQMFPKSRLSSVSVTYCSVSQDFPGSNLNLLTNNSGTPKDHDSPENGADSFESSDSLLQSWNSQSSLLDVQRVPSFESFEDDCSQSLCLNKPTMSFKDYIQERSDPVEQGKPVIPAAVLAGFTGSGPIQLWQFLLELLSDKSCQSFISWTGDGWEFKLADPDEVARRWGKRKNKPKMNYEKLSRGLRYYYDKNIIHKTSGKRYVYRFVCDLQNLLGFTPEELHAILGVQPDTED
In outline:
as §1

The target of a further test is T9, SPDEF (Homo sapiens, UniProt O95238 1-335).
T9 sequence: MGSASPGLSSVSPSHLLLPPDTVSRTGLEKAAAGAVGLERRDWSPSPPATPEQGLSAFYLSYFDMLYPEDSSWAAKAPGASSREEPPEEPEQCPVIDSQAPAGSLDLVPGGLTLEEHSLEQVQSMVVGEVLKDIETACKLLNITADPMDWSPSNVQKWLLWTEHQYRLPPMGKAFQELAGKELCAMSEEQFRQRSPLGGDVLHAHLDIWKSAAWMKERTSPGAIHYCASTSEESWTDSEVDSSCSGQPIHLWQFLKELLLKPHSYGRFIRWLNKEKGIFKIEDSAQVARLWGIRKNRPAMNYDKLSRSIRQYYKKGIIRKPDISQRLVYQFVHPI
The gist of the method:
as §1

For the next test, the target named is T10, ETV7 (Homo sapiens, UniProt Q9Y603 1-341).
T10 sequence: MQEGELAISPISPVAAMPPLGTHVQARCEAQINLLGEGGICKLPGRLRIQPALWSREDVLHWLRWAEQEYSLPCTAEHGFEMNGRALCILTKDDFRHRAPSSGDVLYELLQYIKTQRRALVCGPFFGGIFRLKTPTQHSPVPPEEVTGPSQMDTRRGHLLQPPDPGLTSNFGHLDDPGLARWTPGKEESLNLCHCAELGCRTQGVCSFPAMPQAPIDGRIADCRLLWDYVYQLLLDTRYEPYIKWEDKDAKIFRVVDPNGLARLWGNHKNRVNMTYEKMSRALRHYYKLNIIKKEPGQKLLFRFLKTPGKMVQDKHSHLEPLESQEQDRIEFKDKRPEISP
The gist of the method:
as §1

A further test concerns the target T11, ETV3 (Homo sapiens, UniProt P41162-2 1-143).
T11 sequence: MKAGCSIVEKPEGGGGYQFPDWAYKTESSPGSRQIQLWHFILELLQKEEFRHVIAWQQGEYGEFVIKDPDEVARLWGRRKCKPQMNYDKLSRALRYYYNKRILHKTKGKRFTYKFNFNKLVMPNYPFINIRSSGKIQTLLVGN
In outline: as §1

The target of another test is ETV6 (Homo sapiens, UniProt P41212 1-452). In outline: as §1

The source of these data is paper PMC7862700, “An all-to-all approach to the identification of sequence-specific readers for epigenetic DNA modifications on cytosine”.

Chain of ETV6 (P41212 whole entry): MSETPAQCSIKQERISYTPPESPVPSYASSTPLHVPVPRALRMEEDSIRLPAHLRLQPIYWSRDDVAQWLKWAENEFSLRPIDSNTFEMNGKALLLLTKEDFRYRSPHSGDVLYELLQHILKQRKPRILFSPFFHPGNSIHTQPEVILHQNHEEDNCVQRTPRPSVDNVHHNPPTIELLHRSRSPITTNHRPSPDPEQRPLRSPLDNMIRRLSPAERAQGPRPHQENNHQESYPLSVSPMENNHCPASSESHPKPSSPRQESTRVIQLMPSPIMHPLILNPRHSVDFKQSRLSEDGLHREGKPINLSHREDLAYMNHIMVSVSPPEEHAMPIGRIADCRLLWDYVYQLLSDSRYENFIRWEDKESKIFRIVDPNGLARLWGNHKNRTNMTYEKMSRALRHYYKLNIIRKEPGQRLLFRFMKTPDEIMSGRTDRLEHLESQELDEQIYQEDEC
Chain of ETV5 (P41161 whole entry): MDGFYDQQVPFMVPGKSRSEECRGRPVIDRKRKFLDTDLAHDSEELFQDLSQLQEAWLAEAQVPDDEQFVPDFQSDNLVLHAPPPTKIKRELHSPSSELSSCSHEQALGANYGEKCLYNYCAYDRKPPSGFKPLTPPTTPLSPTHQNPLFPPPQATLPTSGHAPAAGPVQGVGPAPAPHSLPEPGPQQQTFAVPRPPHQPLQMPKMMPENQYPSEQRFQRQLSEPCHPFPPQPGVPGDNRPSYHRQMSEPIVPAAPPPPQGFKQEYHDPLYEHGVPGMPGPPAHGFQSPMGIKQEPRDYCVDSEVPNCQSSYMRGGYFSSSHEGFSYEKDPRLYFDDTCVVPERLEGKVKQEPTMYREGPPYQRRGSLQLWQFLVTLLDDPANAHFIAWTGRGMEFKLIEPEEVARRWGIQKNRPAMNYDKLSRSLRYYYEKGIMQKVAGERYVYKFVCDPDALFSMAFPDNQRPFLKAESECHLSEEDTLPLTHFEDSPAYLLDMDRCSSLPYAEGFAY
Chain of SPIB (Q01892 whole entry): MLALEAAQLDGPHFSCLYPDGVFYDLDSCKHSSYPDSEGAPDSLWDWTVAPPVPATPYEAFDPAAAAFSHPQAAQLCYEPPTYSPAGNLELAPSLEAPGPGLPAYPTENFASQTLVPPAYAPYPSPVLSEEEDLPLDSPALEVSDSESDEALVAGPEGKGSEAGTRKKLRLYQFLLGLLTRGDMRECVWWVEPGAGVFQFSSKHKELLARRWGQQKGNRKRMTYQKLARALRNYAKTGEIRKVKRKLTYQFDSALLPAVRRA
Chain of ELF4 (Q99607 whole entry): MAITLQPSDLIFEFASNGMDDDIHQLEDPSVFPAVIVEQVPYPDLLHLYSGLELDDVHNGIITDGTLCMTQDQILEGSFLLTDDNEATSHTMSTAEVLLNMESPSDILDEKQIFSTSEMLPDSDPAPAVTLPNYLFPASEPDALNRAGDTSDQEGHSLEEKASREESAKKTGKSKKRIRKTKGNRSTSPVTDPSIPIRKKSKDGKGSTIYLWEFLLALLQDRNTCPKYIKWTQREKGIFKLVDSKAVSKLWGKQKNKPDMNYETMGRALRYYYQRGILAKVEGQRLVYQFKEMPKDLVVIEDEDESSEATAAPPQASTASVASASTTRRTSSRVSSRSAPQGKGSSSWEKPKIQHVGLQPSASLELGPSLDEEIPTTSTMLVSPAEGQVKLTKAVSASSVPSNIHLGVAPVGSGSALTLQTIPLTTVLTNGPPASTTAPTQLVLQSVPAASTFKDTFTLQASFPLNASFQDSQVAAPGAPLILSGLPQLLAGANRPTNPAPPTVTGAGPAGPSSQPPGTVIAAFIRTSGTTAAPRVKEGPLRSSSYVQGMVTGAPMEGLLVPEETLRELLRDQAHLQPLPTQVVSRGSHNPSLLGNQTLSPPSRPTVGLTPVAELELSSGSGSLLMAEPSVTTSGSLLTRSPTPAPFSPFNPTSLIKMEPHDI
Chain of ELF1 (P32519 whole entry): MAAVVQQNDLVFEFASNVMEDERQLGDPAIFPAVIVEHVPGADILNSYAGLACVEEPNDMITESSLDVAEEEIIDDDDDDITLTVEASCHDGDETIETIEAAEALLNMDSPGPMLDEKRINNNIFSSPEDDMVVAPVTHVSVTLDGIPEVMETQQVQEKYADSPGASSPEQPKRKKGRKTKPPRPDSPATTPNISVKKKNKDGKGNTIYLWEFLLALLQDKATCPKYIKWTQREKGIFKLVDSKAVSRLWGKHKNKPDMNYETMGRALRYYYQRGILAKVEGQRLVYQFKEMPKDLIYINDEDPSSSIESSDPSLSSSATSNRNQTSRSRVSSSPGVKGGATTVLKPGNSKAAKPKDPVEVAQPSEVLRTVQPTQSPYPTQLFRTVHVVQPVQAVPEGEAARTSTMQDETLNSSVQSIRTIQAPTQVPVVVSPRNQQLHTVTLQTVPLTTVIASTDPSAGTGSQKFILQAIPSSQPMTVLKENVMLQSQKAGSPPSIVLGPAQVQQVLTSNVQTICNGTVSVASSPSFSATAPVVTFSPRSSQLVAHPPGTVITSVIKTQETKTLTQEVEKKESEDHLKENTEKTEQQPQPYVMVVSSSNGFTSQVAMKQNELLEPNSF

Take CCGCAG: the binding signal in the test with ELK1 was 1.09 fold enrichment (6-mer frequency, TF over GST control); with GABPA it was 1.13 fold enrichment (6-mer frequency, TF over GST control); with ERG, 1.06 fold enrichment (6-mer frequency, TF over GST control); in the test with ELF1 it was 1.01 fold enrichment (6-mer frequency, TF over GST control); with SPI1, 1.11 fold enrichment (6-mer frequency, TF over GST control); in the test with SPIB, 1.21 fold enrichment (6-mer frequency, TF over GST control). Also, the binding signal is 1.08 fold enrichment (6-mer frequency, TF over GST control) with FEV; 1.12 fold enrichment (6-mer frequency, TF over GST control) in the test with ETV5; 1.07 fold enrichment (6-mer frequency, TF over GST control) in the test with ELF4; 1.22 fold enrichment (6-mer frequency, TF over GST control) in the test with ETV2; 1.12 fold enrichment (6-mer frequency, TF over GST control) with ERF; 1.02 fold enrichment (6-mer frequency, TF over GST control) with ETV3L. Moreover, the binding signal is 1.06 fold enrichment (6-mer frequency, TF over GST control) in the test with ETS2; 1.07 fold enrichment (6-mer frequency, TF over GST control) with SPDEF; 1.12 fold enrichment (6-mer frequency, TF over GST control) in the test with ETV7; 1.07 fold enrichment (6-mer frequency, TF over GST control) with ETV3; 1 fold enrichment (6-mer frequency, TF over GST control) in the test with ETV6.
